The results in this text go back to PubChem BioAssay.

Molecules are shown by their SMILES. Active and inactive are the calls of the source.

Test [1] has as its system Human papillomavirus type 1a protein E7 (residues 44-93). Put plainly: small molecules binding HPV E7 44-93 – biochemical, small-molecule microarray, residues 44-93, 635 nm fluorescence, primary screen (AID 1108).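 Also: E7 fragment applied at 1 µg/mL in TBST for 1 h at 4 C; score combines spot fluorescence with its signal to noise ratio.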 Particulars: fluorescence 635 nm, higher = more signal.
A short description of test [2]: hepatitis C replication reporter changes, two-sided – Huh7 cells, luciferase reporter, HCV replication inhibitor project, primary screen (AID 1109).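 Also: huh7 hepatoma cells harbouring a luciferase neomycin HCV replicon reporter; luciferase luminescence as measure of HCV replicon replication; test concentration not given here.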 Particulars: Huh7 HCV replicon luciferase reporter, 48 h; higher = more signal. Background: A reporter such as luciferase makes a cellular process visible.
In test [3] the target is Left-right determination factor 2 (Homo sapiens) (UniProt O00292). As to the kind of experiment: small molecules binding LEFTY2 protein – biochemical, small-molecule microarray, 635 nm fluorescence scan, primary screen (AID 1110). The settings on record: higher = more signal.
Test [4] addresses Calmodulin-1 (Homo sapiens) (UniProt P0DP23). As to the kind of experiment: small molecules binding calmodulin-1 with EGTA – biochemical, small-molecule microarray, Cy5-labelled CALM1, profiling panel (AID 1111).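 Also: labelled calmodulin applied in Tris saline Tween buffer holding calcium plus EGTA and DTT.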 The settings on record: Cy5-CALM1 binding fluorescence, higher = more signal.
The target is the same in test [5]. As to the kind of experiment: small molecules binding Ca-loaded calmodulin-1 – biochemical, small-molecule microarray, Cy5-labelled CALM1, plus calcium, artefact control for SMM control-protein annotation, profiling panel (AID 1112).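 Also: score merges spot fluorescence with signal to noise from triplicate slides.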 The settings on record: Cy5-CALM1 binding fluorescence, higher = more signal.
A short description of test [6]: probe aWnt5a binding to arrayed compounds – biochemical, biotinylated probe, 635/667 nm fluorescence, primary screen (AID 1113).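 Also: score merges 667 nm fluorescence intensity with signal-to-noise per printed feature.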 Particulars: small-molecule microarray, higher = more signal.
Test [7] in a line: probe aShh binding to arrayed compounds – biochemical, biotinylated probe, 635/667 nm fluorescence, primary screen (AID 1114).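 Also: probe is biotin-labelled aShh protein from a stem cell growth factor screen; measures binding of labelled protein to compounds printed on the slide; score merges feature fluorescence at 667 nm with signal-to-noise.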 Particulars: small-molecule microarray, higher = more signal.
Test [8] is described as follows: probe aNog binding to arrayed compounds – biochemical, biotinylated probe, 635/667 nm fluorescence, primary screen (AID 1115).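 Also: probe is biotinylated aNog protein used at 0.15 µg/mL for 1 h at 4 C; z-score combines 667 nm fluorescence of each spot with its signal to noise.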 The settings on record: small-molecule microarray, higher = more signal.
Test [9] deals with Torsin-1A-interacting protein 1 (Homo sapiens) (UniProt Q5JTV8). As to the kind of experiment: compound microarray binding of lysate hLAP1 – cell lysate, small-molecule microarray, COS7 lysate, 635/667 nm fluorescence, primary screen (AID 1116). The settings on record: 635 nm fluorescence, higher = more signal.
For test [10], the target named is Alpha-bungarotoxin (Bungarus multicinctus) (UniProt P60615). Put plainly: compounds binding labelled alpha-BTX control protein – biochemical, small-molecule microarray, Alexa647 label, 635/667 nm fluorescence, artefact control for SMM control protein annotation, profiling panel (AID 1117). The settings on record: alpha-BTX-A647 binding fluorescence, higher = more signal.

Test [11] deals with Albumin (Bos taurus) (UniProt P02769). Put plainly: compounds binding labelled BSA control protein – biochemical, small-molecule microarray, Alexa647 label, 635/667 nm fluorescence, artefact control for SMM control protein annotation, profiling panel (AID 1118).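 Also: score merges 667 nm emission intensity and signal-to-noise per printed compound spot.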 The settings on record: BSA-A647 binding, fluorescence 635 nm, higher = more signal.
Test [12] in a line: probe aXIP binding to arrayed compounds – biochemical, NeuroSMM set, 635/667 nm fluorescence, primary screen (AID 1119).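 Also: probe is the protein aXip251-270 applied at 1 µg/mL to compound-printed slides; binding of probe to printed compounds measured as 667 nm fluorescence plus signal to noise.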 The settings on record: small-molecule microarray, higher = more signal, called active from +8 up or from −8 down.
Test [13] in a line: probe aNOTCH3 binding on compound microarray – biochemical, small-molecule microarray, 635/667 nm fluorescence, primary screen (AID 1120).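 Also: probe is a biotin-tagged antibody raised against NOTCH3 rather than NOTCH3 protein; score merges spot fluorescence near 667 nm with spot signal to noise.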 The settings on record: higher = more signal.
Test [14] in a line: probe aNOTCH2 binding on compound microarray – biochemical, small-molecule microarray, 635/667 nm fluorescence, primary screen (AID 1121).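 Also: score merges feature fluorescence read at 667 nm with its signal to noise.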 The settings on record: higher = more signal.
Test [15] deals with Carbonic anhydrase 2 (Homo sapiens) (UniProt P00918). Put plainly: compounds binding carbonic anhydrase 2 – biochemical, small-molecule microarray, Alexa647-labelled CAII, profiling panel (AID 1122). The settings on record: CAII-A647 binding fluorescence, higher = more signal.
Test [16] in a line: COS7 lysate on small-molecule microarray, probe aHis, 635 nm (AID 1123).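 Also: z-score combines 667nm fluorescence intensity with signal-to-noise per printed compound spot.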 Particulars: COS7 cell lysate, fluorescence, higher = more signal.
The nature of test [17]: probe aLAP1 signal on lysate-treated microarray – cell lysate, small-molecule microarray, COS7 lysate, primary screen (AID 1124).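 Also: lysate comes from COS7 cells expressing LAP1 and is applied at 0.3 µg/mL; score merges spot fluorescence near 667 nm with signal-to-noise over triplicate slides.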 Particulars: probe aLAP1, fluorescence, higher = more signal.
Test [18] relates to Sam68 (KHDRBS1). As to the kind of experiment: compounds binding KHDRBS1 protein – biochemical, small-molecule microarray, 635 nm fluorescence, primary screen (AID 1125).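 Also: score merges 667 nm channel intensity with signal to noise over triplicate slides.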 Particulars: higher = more signal.
The test system of test [19] is Chordin-like protein 2 (CHRDL2). Put plainly: compounds binding chordin-like 2 – biochemical, small-molecule microarray, 635 nm fluorescence, primary screen (AID 1126).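 Also: printed compound slides probed with Chrdl2 protein at 4 µg/mL for 1 h at 4 C; score merges 667 nm emission intensity with signal to noise over three replicate slides.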 The settings on record: fluorescence 635 nm, higher = more signal.
The target in test [20] is Concanavalin-A (Canavalia ensiformis) (UniProt P02866). Put plainly: compounds binding concanavalin A lectin – biochemical, small-molecule microarray, Alexa647 label, 635 nm, artefact control for SMM control protein annotation, primary screen (AID 1127).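 Also: z combines 667 nm emission intensity with signal-to-noise across three replicate slides.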 The settings on record: ConA-A647 binding fluorescence, higher = more signal.
Chain of Concanavalin-A (Canavalia ensiformis) (P02866 whole entry, looked up): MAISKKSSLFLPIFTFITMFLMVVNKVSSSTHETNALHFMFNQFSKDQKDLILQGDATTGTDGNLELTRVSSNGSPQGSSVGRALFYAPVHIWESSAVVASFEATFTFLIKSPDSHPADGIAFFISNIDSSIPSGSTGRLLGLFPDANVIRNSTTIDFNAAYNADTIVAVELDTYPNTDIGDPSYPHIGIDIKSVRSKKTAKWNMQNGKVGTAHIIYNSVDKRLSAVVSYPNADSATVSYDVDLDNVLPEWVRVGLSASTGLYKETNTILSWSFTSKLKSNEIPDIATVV

Chain of Torsin-1A-interacting protein 1 (Homo sapiens) (Q5JTV8 whole entry, looked up): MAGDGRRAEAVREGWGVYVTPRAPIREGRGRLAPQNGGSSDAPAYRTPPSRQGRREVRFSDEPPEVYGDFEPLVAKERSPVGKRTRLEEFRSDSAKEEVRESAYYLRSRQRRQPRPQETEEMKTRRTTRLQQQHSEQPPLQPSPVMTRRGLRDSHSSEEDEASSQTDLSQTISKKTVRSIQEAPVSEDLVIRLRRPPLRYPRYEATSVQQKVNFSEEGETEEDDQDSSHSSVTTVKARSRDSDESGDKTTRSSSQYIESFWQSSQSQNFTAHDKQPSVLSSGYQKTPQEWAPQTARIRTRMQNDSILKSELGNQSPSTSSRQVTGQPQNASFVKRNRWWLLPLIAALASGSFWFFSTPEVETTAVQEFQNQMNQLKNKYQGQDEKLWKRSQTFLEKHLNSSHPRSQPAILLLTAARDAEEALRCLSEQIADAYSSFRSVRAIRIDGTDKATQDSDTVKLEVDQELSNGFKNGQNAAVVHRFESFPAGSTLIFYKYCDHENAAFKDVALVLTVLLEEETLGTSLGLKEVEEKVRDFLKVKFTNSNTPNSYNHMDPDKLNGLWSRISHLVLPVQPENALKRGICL
Chain of Albumin (Bos taurus) (P02769 whole entry, looked up): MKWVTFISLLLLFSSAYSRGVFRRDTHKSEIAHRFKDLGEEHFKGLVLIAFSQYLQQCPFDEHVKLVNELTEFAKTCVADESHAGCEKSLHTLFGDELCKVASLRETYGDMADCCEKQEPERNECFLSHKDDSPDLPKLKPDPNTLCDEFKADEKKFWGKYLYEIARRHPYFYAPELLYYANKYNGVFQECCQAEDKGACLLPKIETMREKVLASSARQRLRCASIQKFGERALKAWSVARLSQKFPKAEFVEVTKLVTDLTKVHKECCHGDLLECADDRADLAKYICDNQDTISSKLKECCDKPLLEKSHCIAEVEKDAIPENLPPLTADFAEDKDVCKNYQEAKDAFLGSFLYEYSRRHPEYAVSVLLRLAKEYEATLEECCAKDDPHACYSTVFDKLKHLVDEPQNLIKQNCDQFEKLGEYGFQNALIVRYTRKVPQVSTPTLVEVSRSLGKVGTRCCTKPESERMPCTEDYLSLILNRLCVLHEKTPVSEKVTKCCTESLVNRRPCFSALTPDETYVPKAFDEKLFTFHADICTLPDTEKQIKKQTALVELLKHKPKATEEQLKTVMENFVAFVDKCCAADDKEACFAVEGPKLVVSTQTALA
Chain of Left-right determination factor 2 (Homo sapiens) (O00292 whole entry, looked up): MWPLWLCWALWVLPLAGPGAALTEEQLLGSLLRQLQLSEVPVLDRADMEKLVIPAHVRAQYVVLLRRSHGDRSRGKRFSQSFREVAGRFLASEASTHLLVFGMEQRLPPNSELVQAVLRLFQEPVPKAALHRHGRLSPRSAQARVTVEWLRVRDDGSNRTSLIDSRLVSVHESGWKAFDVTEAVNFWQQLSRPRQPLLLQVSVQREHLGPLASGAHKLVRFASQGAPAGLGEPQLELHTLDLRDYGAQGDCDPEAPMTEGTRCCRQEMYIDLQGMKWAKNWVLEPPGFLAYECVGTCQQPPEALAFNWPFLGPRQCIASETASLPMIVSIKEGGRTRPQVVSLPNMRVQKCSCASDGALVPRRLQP
Chain of Alpha-bungarotoxin (Bungarus multicinctus) (P60615 whole entry, looked up): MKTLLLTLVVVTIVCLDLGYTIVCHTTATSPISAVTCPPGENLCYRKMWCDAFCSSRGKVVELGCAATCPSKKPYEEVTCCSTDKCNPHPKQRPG

Take `COCCOC(=O)N1C(=O)[C@@]2(c3cc(C#CC4=CCCCC4)ccc31)[C@H](C(N)=O)[C@H]1C(=O)O[C@H](c3ccccc3)[C@H](c3ccccc3)N1[C@@H]2c1ccc(OCCO)cc1`: the composite z-score was -0.71 in [1]; 0.331 in test [3]; -0.822 in test [4]; -0.919 in [5]; -0.124 in [6]; 0.049 in test [7]. Besides, the composite z-score was 0.299 in [8]; 0.855 in test [9]; 1.56 in [10]; 0.588 in test [11]; -0.315 in [13]; -0.259 in test [14]. The composite z-score in test [15] is 0.348; in test [16], 0.763; in test [17] it was 0.481; in test [18] it was 1.3; in test [19], 0.0151; in [20] it was 0.459. The compound further returned a z-score in test [2] of -2.5. The composite Z-score in [12] is 0.362 (inactive).

On to `COc1ccc(C(=O)Nc2cccc(CN3C(=O)[C@]4(O[C@H](CCO)[C@@H]([Si](C)(C)c5ccc(OC)cc5)[C@@H]4C)c4ccccc43)c2)cc1`, for which the composite z-score in test [1] is 1.28; in [3], 0.442; in test [4] it was 0.123; in test [5], 0.0559; in test [6] it was 0.0194; in test [7] it was -0.133. The composite z-score in [8] is 0.6; in test [9], 0.603; in test [10], 0.805; in test [11] it was 0.0296; in [13] it was 0.0297; in test [14] it was -0.112. In addition, the composite z-score in [15] was 0.41; in test [16], 0.787; in test [17] it was 0.593; in test [18] it was 1.21; in [19], 0.379; in test [20], 1.13. Moreover, in test [2], the z-score was -5.16. In test [12], the composite Z-score was -0.494 (inactive).

`CC(CO)N1C(=O)[C@@H]2C3C(=O)OCCC/C=C\[C@H]3OC23C=CCN(c2ccc4ccccc4c2)C(=O)[C@@H]13` (stereo not given in full): the composite z-score in [1] is -0.711; in test [3], -1.22; in test [4] it was 0.0827; in test [5], -0.0356; in test [6], -0.127; in [7] it was -0.273. Further, the composite z-score in test [8] is -0.0675; in test [9], 1.19; in test [10] it was 0.169; in [11], 0.611; in [13] it was -0.219; in test [14] it was -0.115. For the same compound, the composite z-score in [15] is 0.0684; in test [16], -0.519; in test [17] it was -0.377; in test [18] it was -0.704; in test [19], -0.535; in [20] it was -0.172. The compound further gave a z-score in [2] of 0.793. In test [12], the composite Z-score was -0.0775 (inactive).

Consider `COCCOC(=O)N1C(=O)[C@@]2(c3cc(C#Cc4ccc(OC)cc4)ccc31)[C@H](c1ccccc1OCCO)N1[C@H](c3ccccc3)[C@H](c3ccccc3)OC(=O)[C@H]1[C@@H]2C(=O)N1CCN(c2ncccn2)CC1`, for which the composite z-score in test [1] was 1.18; in [3], 0.278; in [4] it was 0.694; in test [5], 0.805; in test [6], -0.118; in test [7], 0.13. The composite z-score was 0.121 in test [8]; 0.949 in test [9]; 0.876 in test [10]; 0.322 in [11]; -0.0288 in test [13]; -0.131 in [14]. For the same compound, the composite z-score in test [15] stood at 0.336; in test [16] it was 0.572; in test [17], 0.141; in test [18], 0.866; in test [19], 0.0135; in test [20], 0.923. The compound also registered a z-score in test [2] of -1.49. Moreover, the composite Z-score in test [12] was 0.179 (inactive).

`CCN(CC)c1ccc(N2CC=CC34O[C@@H]5/C=C\CCCOC(=O)C5[C@H]3C(=O)N(CCO)[C@@H]4C2=O)cc1` (stereo not given in full): the composite z-score in [1] was -0.0422; in test [3], -0.85; in test [4] it was -0.557; in [5], 0.172; in [6] it was -0.113; in [7] it was -0.0769. For the same compound, the composite z-score in [8] was -0.406; in test [9] it was -0.233; in test [10], -0.259; in test [11], -0.633; in test [13], -0.299; in test [14], -0.14. Besides, the composite z-score was 0.78 in test [15]; 0.534 in test [16]; 0.485 in [17]; -0.526 in test [18]; -1.39 in test [19]; -0.362 in test [20]. The compound further came in with a z-score in test [2] of -0.684. The composite Z-score in test [12] was 0.858 (inactive).
